This test in a line: NCI Yeast Anticancer Drug Screen. Data for the rad52 strain (AID 147).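 Also: 0% = growth of vehicle-treated control cultures.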 The note with it: S. cerevisiae rad52 mutant growth inhibition, stronger effect = higher value. The method, then:
Growth inhibition of yeast strains with defined genetic alterations is measured as a screen for potential anti-cancer activity. Selected strains with alterations in DNA damage repair or cell cycle control were exposed to compounds and growth inhibition was measured relative to vehicle treated controls. The strain used in this assay is rad52

Each structure is given as a SMILES string. Compounds without any hit were thinned out: in the full panel of roughly 79,000, 15% have a hit. Unmarked numbers belong to inactive results. Active and inactive are the calls of the source. Rule as the data show it: active = growth inhibition above about 70%; inactive = the rest.

Take `CC(C)(CN1CCCCC1)C(=O)/C=C/c1c(Cl)cccc1Cl`: the growth inhibition is, setting by setting: (at 1.2 µM) 12%; (at 3.7 µM) 35%; (at 11.0 µM) 68%; (at 33.0 µM) 98% (active); (at 100.0 µM) 98% (active).
As for `Cc1nc2sc3c(c2c(=O)o1)CCCC3`, the growth inhibition is, setting by setting: (at 1.2 µM) 0%; (at 3.7 µM) 2%; (at 11.0 µM) 1%; (at 33.0 µM) 6%; (at 100.0 µM) 4%.
As for `CS(=O)(=O)O.[Ag]`, the growth inhibition by setting is: (at 1.2 µM) 72% (active); (at 3.7 µM) 99% (active); (at 11.0 µM) 99% (active); (at 33.0 µM) 99% (active); (at 100.0 µM) 98% (active).
For `CCN(CC)C(=S)SC(=S)N(CC)CC`, the growth inhibition runs as follows: (at 1.2 µM) -33%; (at 3.7 µM) -17%; (at 11.0 µM) 27%; (at 33.0 µM) 96% (active); (at 100.0 µM) 98% (active).
With `O=[N+]([O-])c1ccc(/C=C\c2ccc3c(c2)OCO3)c([N+](=O)[O-])c1`, the growth inhibition is 3% (at 1.2 µM); 12% (at 3.7 µM); 26% (at 11.0 µM); 54% (at 33.0 µM); 83% (active) (at 100.0 µM).
On to `O=C1Nc2ccc(Br)cc2C1=Nc1ccc(Cl)cc1`, for which the growth inhibition (at 1.2 µM) is -20%; the growth inhibition (at 3.7 µM) was -12%; the growth inhibition (at 11.0 µM) is 9%; the growth inhibition (at 33.0 µM) was 42%; the growth inhibition (at 100.0 µM) was 64%.
Turning to `CCOP(=O)(OCC)/C(C#N)=C/c1cccc(Oc2ccccc2)c1`, the growth inhibition (at 1.2 µM) is -17%; the growth inhibition (at 3.7 µM) was -14%; the growth inhibition (at 11.0 µM) was 60%; the growth inhibition (at 33.0 µM) is 95% (active); the growth inhibition (at 100.0 µM) was 96% (active).
Consider `c1ccc([P+](CCN2Cc3ccccc3C2)(c2ccccc2)c2ccccc2)cc1`, for which the growth inhibition runs as follows: (at 1.2 µM) 29%; (at 3.7 µM) 54%; (at 11.0 µM) 39%; (at 33.0 µM) 64%; (at 100.0 µM) 95% (active).

The values above are taken from PubChem BioAssay (NCI).
